Results as given in PubChem BioAssay AID1851 (National Center for Advancing Translational Sciences (NCATS), 2009).
Out of some 16,000 compounds screened, about 5,100 (32%) were called active. About 25% were inconclusive and are not listed. The list shows a part of the results. Values without a mark were called inactive. Calls follow the shape of the dose curve; as a rule, active = well fitted curve in the direction sought with a large enough effect; inconclusive = small, poorly fitted or top-dose-only effect, or effect the other way; inactive = no such curve, though single readings can be large or run the other way.

These molecules were tested against Cytochrome P450 3A4 (Homo sapiens) (UniProt P08684) (assay: Cytochrome panel assay with activity outcomes). Conditions: recombinant CYP, pro-luciferin dealkylation, luminescence, p450-cyp3a4; series mostly up to 57.1 µM.
Chain of Cytochrome P450 3A4 (Homo sapiens) (P08684 whole entry, looked up): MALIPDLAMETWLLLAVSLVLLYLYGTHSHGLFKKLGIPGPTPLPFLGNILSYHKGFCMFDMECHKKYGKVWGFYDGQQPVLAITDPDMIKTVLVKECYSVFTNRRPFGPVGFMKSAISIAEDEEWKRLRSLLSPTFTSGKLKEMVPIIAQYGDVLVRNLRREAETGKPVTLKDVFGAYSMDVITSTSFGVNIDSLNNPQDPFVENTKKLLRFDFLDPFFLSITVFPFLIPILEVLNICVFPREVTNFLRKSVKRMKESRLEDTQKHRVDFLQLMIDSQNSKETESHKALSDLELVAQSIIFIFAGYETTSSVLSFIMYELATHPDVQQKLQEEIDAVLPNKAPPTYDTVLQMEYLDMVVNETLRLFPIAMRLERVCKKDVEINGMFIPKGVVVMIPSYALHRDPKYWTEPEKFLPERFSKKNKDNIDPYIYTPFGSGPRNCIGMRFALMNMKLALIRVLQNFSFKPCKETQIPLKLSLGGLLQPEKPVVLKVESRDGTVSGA
% is scaled to controls: 0 for no effect and ±100 for the full control effect.

Compound	AC50	activity, negative = inhibition
Clc1ccccc1-c1nc(NC2CCNCC2)c2ccccc2n1	inactive	
O=c1c2c(nc3c(-c4ccccc4)c[nH]n13)CCC2	inactive	
CCCCNC(=S)NNC(=O)CCn1nc(C)c(Br)c1C	4.47 µM (active)	
COc1ccc(CNc2ncnc3ccc(-c4c(C)noc4C)cc23)c(OC)c1	3.16 µM (active)	
CCOC(=O)c1cc(-c2ccccc2)sc1NC(=S)Nc1cc(C)ccn1	2.82 µM (active)	
O=C1c2ccccc2C(Cc2ccncc2)(Cc2ccncc2)c2ccccc21	0.501 µM (active)	
COc1ccc(C(=O)N2CCC3(CCN(C(=O)Nc4cccc(F)c4)CC3)CC2)cc1	inactive	
O=c1c(-c2cc(F)cc(F)c2)nc2cnc(N3CCOCC3)nc2n1C1CC1	inactive	
C=CCn1c(=O)c2c(nc(Br)n2Cc2ccccc2Cl)n(C)c1=O	0.794 µM (active)	
COc1ccc(C(O)c2nccn2Cc2ccccc2)cc1 (configuration not stated)		-29.5% [at 11.4 µM]
OCCN(CCO)c1ncnc2nc[nH]c12		-5.25% [at 11.4 µM]
CCOC(=O)C1=C(c2ccccc2)OC(N)=C(C#N)C1c1ccc(Cl)s1 (configuration not stated)	inactive	
CN(C)S(=O)(=O)c1ccc(NC(=O)c2cc(F)c(F)cc2Cl)cc1	inactive	
COc1ccc2cc3cc(C(=O)NCc4ccc5c(c4)OCO5)oc3nc2c1	0.708 µM (active)	
CCCCC(=O)Nc1sc2c(c1C(=O)OCC)CCC(C=O)=C2Cl	15.8 µM (active)	
CS(=O)(=O)Nc1cccc(-c2cncnc2Nc2ccc(F)cc2)c1	0.316 µM (active)	
CC(C)CNc1nc(N)[nH]c(=O)c1NC=O		-1.52% [at 11.4 µM]
NC(=O)C1CCN(C(=O)OCc2ccccc2)CC1	inactive	
COc1ccc(CSc2nnnn2C)cc1[N+](=O)[O-]	inactive	

Compound	AC50	activity, negative = inhibition
Cc1cccc(CNc2ccnc(-c3cccnc3)n2)c1	0.501 µM (active)	
COc1cc(S(C)=O)ccc1-c1nc2ncccc2[nH]1 (configuration not stated)		-7.54% [at 25.6 µM]
Cc1nc2ccccn2c1/C(O)=C1\C(=O)C(=O)N(CCN2CCOCC2)C1c1cccnc1 (configuration not stated)	inactive	
CN(Cc1ccco1)c1ccnc(-c2ccccc2C(F)(F)F)n1	inactive	
COc1ccc(NC(=O)c2ccc(C(=O)c3cc(OC)ccc3OC)cc2)cc1	inactive	
Cc1ccnc(NS(=O)(=O)c2ccc(N)cc2)n1	inactive	
Cc1cc(OC(=O)c2cc(F)c(F)cc2Cl)nc(C)n1	inactive	
O=c1c(-c2cccs2)nc2cnc(Oc3ccccc3)nc2n1C1CC1	inactive	
CN1CCN(c2ncc3nc(-c4cc(F)cc(F)c4)c(=O)n(C)c3n2)CC1	inactive	
COc1cc(CC(=O)OC2CCOC2=O)cc(OC)c1OC (configuration not stated)	inactive	
CC(C)(C=O)Cc1cc(C(C)(C)C)c(O)c(C(C)(C)C)c1	12.6 µM (active)	
CCCN1CCC(=NNC(=O)c2ccc(Br)o2)CC1		11.6% [at 2.29 µM]
NCCNC(=O)c1ccc(Cl)cc1	inactive	
Cc1ccc(OC(=O)c2cccc(C(=O)Oc3ccc(C)cc3)n2)cc1		6.37% [at 11.4 µM]
Cc1ccc(-n2c3c(c(=O)[nH]c2=O)C(NS(=O)(=O)c2ccc(C)cc2)(C(F)(F)F)C(=O)N3)cc1 (configuration not stated)	inactive	
CCN1CCN(C(=O)N[C@H](C(=O)N[C@@H]2C(=O)N3C(C(=O)O)=C(CSc4nnnn4C)CS[C@@H]23)c2ccc(O)cc2)C(=O)C1=O	inactive	
CC1CN(C(=O)COc2ncnc3ccccc23)CC(C)O1 (configuration not stated)	inactive	
Cc1cccc(C(=O)NN(C)c2nc(-c3ccccc3)nnc2C(F)(F)F)c1	inactive	
Cc1ccccc1-c1cncnc1NCc1cccs1	0.501 µM (active)	

Compound	AC50	activity, negative = inhibition
COc1ccc2[nH]cc(CCNc3ncncc3-c3ccccc3OC)c2c1	0.126 µM (active)	
CN(C)CCC=C1c2ccccc2C=Cc2ccccc21	inactive	
c1ccc2c(c1)ncn2-c1ccc(-c2ccnc(-c3ccncc3)n2)cc1	0.501 µM (active)	
COC(=O)c1c(C)[nH]c(C)c1C(=O)c1ccccc1Cc1ccccc1	1 µM (active)	
O=c1c(-c2nc3ccccc3s2)cccn1Cc1ccc(Cl)cc1	14.1 µM (active)	
CO[C@]1(NC(=O)C2SC(=C(C(N)=O)C(=O)O)S2)C(=O)N2C(C(=O)O)=C(CSc3nnnn3C)CS[C@H]21 (some centres not stated)		-2.24% [at 25.6 µM]
CCNc1ncc2nc(CCc3ccccc3)c(=O)n(C3CC3)c2n1	15.8 µM (active)	
CN(C)CCNC(=S)Nc1cccc(Cl)c1	inactive	
Cc1nc(-c2cccnc2)sc1C(=O)Nc1ccc(F)cc1F	15.8 µM (active)	
O=c1c2ccccc2nc2n1C(CSCc1cccc(C(F)(F)F)c1)CS2 (configuration not stated)	4.47 µM (active)	
O=C1Nc2ccccc2C1=Nc1ccc(S(=O)(=O)Nc2nccs2)cc1		-1.93% [at 11.4 µM]
CC1(C)OC[C@@H]2O[C@H](n3cnc4c(N)nc(Cl)nc43)[C@@H](OS(C)(=O)=O)[C@@H]2O1		-4.98% [at 11.4 µM]
O=c1[nH][nH]c(C(F)(F)F)c1C=Nc1ccccc1Cl	inactive	
CCCCCCC(C)n1cc(C(C)=O)c(=O)[nH]c1=O (configuration not stated)		12.8% [at 2.29 µM]
Cc1ccc(C(=O)NNC(=O)C2CCCN(c3ncccn3)C2)cc1 (configuration not stated)	inactive	
Cc1c(Cl)c([N+](=O)[O-])nn1Cc1ccc(C(=O)N/N=C\c2cc(Cl)ccc2O)o1	2.24 µM (active)	
O=C(NCC1CCCO1)C1c2ccccc2C(=O)N1Cc1ccc2c(c1)OCO2 (configuration not stated)	1.41 µM (active)	
CCN(CC)CCNC(=O)Cn1nc(-c2ccc(C)cc2)ccc1=O	inactive	
CCn1c(Cc2ccccc2)nnc1SCC(=O)NC(C)(C)C	11.2 µM (active)	
